Measurements published in the supplement of paper PMC11172423.
Unmarked numbers belong to inactive results.

How the values were obtained:
[1] = system: Falciformispora senegalensis CBS197.79; assay: growth relative to untreated control; higher = less inhibition, active = 20 or less
How it was run: (§1)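 For each test, a hyphal fragment suspension of M. mycetomatis MM55 or F. senegalensis CBS197.79 was prepared in colourless RPMI 1640 with L-glutamine and MOPS at 68–72% transmission at 660 nm. Exposure to compound at 100 or 25 µM ran for 7 days at 37 °C in 96-well plates, followed by viability reading with MTS (2 h, 490 nm) or resazurin (600 nm). Growth corresponds to metabolic activity relative to the untreated growth control after correction of both with a blank of medium and dye.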

[2] = system: Madurella mycetomatis MM55; assay: as above
How it was run: as §1

Row | Structure (SMILES) | growth ([1]; 25 µM) | growth ([1]; 100 µM) | growth ([2]; 25 µM) | growth ([2]; 100 µM)
1 | O=C(NCCN1CCCC1)c1ccc(Nc2nccc(-c3ccc(Cl)cc3)n2)cc1 | 83.6% | 7.34% (active) | 50.5% | 5.82% (active)
2 | CCNCc1cc(Nc2ccnc3cc(Cl)ccc23)ccc1O | 48.5% | 16.4% (active) | 37% | 2.65% (active)
3 | C=CCNc1nc(NCC=C)nc(N2CCN(C(c3ccc(F)cc3)c3ccc(F)cc3)CC2)n1 | 105% | 91.3% | 91.8% | 83.9%
4 | Cc1c2c(n3c(nc4ccccc43)c1C#N)N(CCN(C)C)CC2 | 64.5% | 88.2% | 101% | 43.7%
5 | C[C@@H](O[C@H]1OCCN(Cc2n[nH]c(O)n2)[C@H]1c1ccc(F)cc1)c1cc(C(F)(F)F)cc(C(F)(F)F)c1 | 104% | 103% | 89.8% | 5.09% (active)
6 | CC(C)C(=O)OCC(=O)[C@@]12OC(C3CCCCC3)O[C@@H]1C[C@H]1[C@@H]3CCC4=CC(=O)C=C[C@]4(C)[C@H]3[C@@H](O)C[C@@]12C (some centres not stated) | 109% | 105% | 75.3% | 90.7%
7 | CCN1CCN(C2CCN(C(=O)COc3ccc(-c4ccccc4F)cc3)CC2)CC1 | 99.8% | 6% (active) | 105% | 41.1%
8 | Oc1nc2ccccc2n1C1CCN(CCCC(c2ccc(F)cc2)c2ccc(F)cc2)CC1 | 101% | 100% | 7.07% (active) | 64.9%
